Rows were chosen to be rich in hits. Some 32% of all compounds tested hit in one or more screens of this group.
PostGolgi ctrl = growth of the yeast control strain, post-Golgi counter-screen | actives 5% (n = 98,000) | inhibition, % at 10 µM | efflux-deficient yeast background strain, growth absorbance A615, 16 h
CYP2C19 inh = blocks human cytochrome P450 2C19; P33261; CYP2C19 Supersomes, luciferin-H EGE luminescence, 30 min; inhibition, % at 5 µM; actives 21% (n = 96,000);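 active = CYP2C19 inhibition above a set limit at 5 µM in the primary screen, cut at about 50% in these data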;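 also: plate controls were negative control wells for no effect and 2.5 mM tranylcypromine positive control for full effect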
CYP2C9 act = activators of human CYP2C9. actives 1.4% (n = 96,000). recombinant CYP2C9, luciferin-H conversion, luminescence; hits give high values; factor 1 = untreated enzyme, 0 = blocked. activation factor at 5 µM. AID 1024. P11712;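 active = activation factor of 2 or more for CYP2C9 at a 5 µM dose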;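 also: 0 = sulfaphenazole-blocked wells and 1 = vehicle-only wells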
Target sequence (P11712 whole entry, looked up): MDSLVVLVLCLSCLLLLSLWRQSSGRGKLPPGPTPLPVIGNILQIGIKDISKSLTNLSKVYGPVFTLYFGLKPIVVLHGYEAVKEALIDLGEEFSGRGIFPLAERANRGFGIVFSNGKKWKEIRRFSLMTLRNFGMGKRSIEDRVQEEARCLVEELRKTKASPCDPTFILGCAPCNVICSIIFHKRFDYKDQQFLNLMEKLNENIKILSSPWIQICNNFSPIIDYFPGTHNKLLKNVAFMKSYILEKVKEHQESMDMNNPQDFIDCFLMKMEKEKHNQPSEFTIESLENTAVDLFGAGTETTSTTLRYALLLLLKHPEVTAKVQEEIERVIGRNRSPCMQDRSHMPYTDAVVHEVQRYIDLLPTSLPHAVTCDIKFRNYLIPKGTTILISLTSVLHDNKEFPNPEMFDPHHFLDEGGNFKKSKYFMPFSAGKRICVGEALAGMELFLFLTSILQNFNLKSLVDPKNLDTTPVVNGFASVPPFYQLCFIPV
PostGolgi yeast = growth inhibition of a yeast mutant, post-Golgi transport screen; post-Golgi transport phenotypic cell assay; inhibition, % at 10 µM; actives 0.9% (n = 98,000);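 also: yeast cells grown in 1536-well plates; yeast grown about 18 h at 30C before absorbance read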
CYP2C19 act = activators of human cytochrome P450 2C19; P33261; recombinant CYP2C19, luciferin-H EGE luminescence; hits give high values; 0 = fully inhibited enzyme, 1 = untreated enzyme; activation factor at 5 µM; 96,000 tested, under 10 active; AID 1025;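 active = activation factor of at least 2 at 5 µM in the primary screen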;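 also: 0 = wells with 2.5 mM tranylcypromine and 1 = vehicle-only wells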
CYP2C9 inhib = blocks human cytochrome P450 2C9. CYP2C9 Supersomes, luciferin-H conversion, luminescence. inhibition, % at 5 µM. actives 20% (n = 96,000). AID 777;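 active = blocking of liver enzyme CYP2C9 beyond about 50% at 5 µM, limit read from the data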
An asterisk follows results filed as active; / = no result shown. Rule as the data show it, unless noted: active = inhibition above about 30%; inactive = the rest.

SMILES | PostGolgi ctrl | CYP2C19 inh | CYP2C9 act | PostGolgi yeast | CYP2C19 act | CYP2C9 inhib
CC(NC(=O)c1ccccc1Br)c1nnc(SCc2ccc([N+](=O)[O-])cc2)n1C (stereo not given) | -10 | -7 | 1 | -3 | 1.1 | -2
Cc1noc(C)c1COc1ccc(C(=O)OCC(=O)NC(=O)C2COc3ccccc3O2)cc1 (stereo not given) | 7 | 14 | 0.6 | -1 | 0.9 | 41
O=C(NCc1ccncc1)C1COc2ccccc2O1 (stereo not given) | 6 | 51* | 0.6 | -6 | 0.5 | 37
C=CCOc1ccc(/C(O)=C2/C(=O)C(=O)N(CCCn3ccnc3)C2c2cccs2)cc1 (stereo not given) | 9 | 31 | 0.6 | 0 | 0.7 | 38
O=C(NC1CCCC1)C(c1ccccc1)N(C(=O)c1ccno1)c1cccnc1 (stereo not given) | 25 | 45 | 0.6 | 3 | 0.6 | 37
Cn1c(-c2ccc3ccccc3n2)nc2cnccc21 | -3 | 88* | 0.5 | 0 | 0.1 | 54*
O=C(c1ccncc1)c1ccc(NS(=O)(=O)c2ccc(Br)s2)cc1 | -3 | 5 | 0 | -3 | 0.9 | 99*
O=c1c2c(-c3cccs3)csc2ncn1-c1ccc(Br)cc1 | 38* | 37 | 0.7 | -14 | 0.6 | 32
COC(=O)Nc1sc2c(c1C(=O)NCc1ccco1)CCC2 | 24 | 10 | 0.7 | 11 | 0.9 | 34
O=C1CCCc2c1cc(C(=O)NCc1ccco1)c(=O)n2-c1ccc(Cl)cc1 | 18 | 84* | 1 | 9 | 0.2 | -3
O=C(NCc1ccco1)c1cccc2ccccc12 | 25 | 24 | 3* | -9 | 0.8 | -203
O=C1Nc2cc3c(cc2Sc2ccccc21)OCCO3 | 7 | 26 | 1.1 | 9 | 0.7 | -6
CCC(Cc1ccccc1)NC(=O)CSc1ccsc1[N+](=O)[O-] (stereo not given) | 7 | 72* | 0.7 | 3 | 0.3 | 27
Cc1cccc(N2CCN(C(=O)CCCOc3ccccc3)CC2)c1C | 33* | 75* | 0.2 | 16 | 0.3 | 81*
C=CCn1cc(C(=O)NCCOC)c(=O)c2cc(S(=O)(=O)N(CC)CC)ccc21 | 1 | 1 | 0.3 | 5 | 1 | 75*
COc1ccc(C(=O)N=c2sc3c(C)ccc(OC)c3n2C)cc1 | -2 | 30 | 0.5 | 0 | 0.7 | 53*
CC1CCCCC1NC(=O)CN1CCC(O)(c2ccc(F)cc2)CC1 (stereo not given) | 0 | 6 | 0.9 | 9 | 0.9 | 8
CCOC(=O)C1CCN(C(=O)c2oc3ccc(S(=O)(=O)N4CC(C)CC(C)C4)cc3c2C)CC1 (stereo not given) | 5 | 35 | 0.7 | 2 | 0.7 | 35
COc1cc(C2C(C#N)=C(N)OC3=C2C(=O)CCC3)c([N+](=O)[O-])cc1OC (stereo not given) | 27 | -12 | 1 | 0 | 1.1 | 0
N#CCSc1nnc(-c2ccccc2O)n1Cc1ccccc1 | 13 | 51* | 0.9 | -4 | 0.5 | 13
CCn1cc(C(=O)Nc2ccc(-n3cnnn3)c(OC)c2)c(=O)c2ccc(C)nc21 | -6 | 2 | 0.9 | -7 | 1 | 13
NC(=O)c1ccc(-c2ncc(-c3ccccc3)o2)cc1 | 13 | 25 | 0.8 | 6 | 0.7 | 19
COc1ccc(-n2c(COc3cccc(C)c3)nnc2SCC(=O)NCc2ccco2)cc1 | 10 | 28 | 0.8 | -3 | 0.7 | 21
CC(=O)NC1C(=O)Nc2c(C)cc(C)cc21 (stereo not given) | -4 | 0 | 1 | -8 | 1 | 4
O=C(OCn1cncn1)c1ccc(Cl)cc1Cl | -1 | 50 | 0.6 | 3 | 0.5 | 38
CCOC(=O)C1CCN(c2c(N3CCN(c4ccccc4OC)CC3)c(=O)c2=O)CC1 | -1 | -3 | 0.9 | 2 | 1 | 7
CCCCCCCC(=O)N/N=C/c1ccc(Br)cc1 | 13 | 75* | 0.8 | -1 | 0.2 | 18
CN(C)C(=O)c1ccc(Oc2ccc(C(=O)N(C)C)cc2)cc1 | -1 | -18 | 1.1 | 14 | 1.2 | -12
O=C(CCN1C(=O)c2ccccc2C1=O)Nc1ccc2c(c1)OCCO2 | 35* | 6 | 0.9 | -7 | 0.9 | 12
